Laboratory results reported in PubChem BioAssay (NCATS).
Records with an inconclusive call do not appear. Activity calls are given as the source filed them. Calls come from the whole dose curve; as a rule, active = well fitted cell-killing curve with a large enough effect; inconclusive = small, poorly fitted or top-dose-only effect, or effect the other way; inactive = no such curve, though single readings can be large or run the other way.

Columns and labels:
[1] = Quantitative High-Throughput drug screen in 47 multiple myeloma cell lines against the NCATS MIPE library collection: OCIMY7_PLB cell viability assay (AID 1918987); settings: OCI-MY7 myeloma viability, CellTiter-Glo ATP, 48 h; viability (% of DMSO): at 45.8 µM (top of the series); note: nearly all actives have a fitted effect of over 65% in size; note: potency is the fitted concentration of half-maximal effect
Procedure, shortened: (§1)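 Viability after 48 h drug exposure was measured as ATP-dependent luminescence. Cells, 500 per well, sat at 37 °C under 5% CO2; DMSO wells set 100%, media-only wells 0%.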

[2] = Quantitative High-Throughput drug screen in 47 multiple myeloma cell lines against the NCATS MIPE library collection: OPM1_PLB cell viability assay (AID 1918989); note: nearly all actives have a fitted effect of over 40% in size; note: potency is the fitted concentration of half-maximal effect
Procedure, shortened: as §1

[3] = Quantitative High-Throughput drug screen in 47 multiple myeloma cell lines against the NCATS MIPE library collection: SKMM1_PLB cell viability assay (AID 1919863); settings: SKMM1 myeloma viability, CellTiter-Glo ATP, 48 h; viability: active compounds read low; note: nearly all actives have a fitted effect of over 35% in size; note: potency is the fitted concentration of half-maximal effect
Procedure, shortened: as §1

[4] = Quantitative High-Throughput drug screen in 47 multiple myeloma cell lines against the NCATS MIPE library collection: U266_ATCC cell viability assay (AID 1919864); note: nearly all actives have a fitted effect of over 35% in size; note: potency is the fitted concentration of half-maximal effect
Procedure, shortened: as §1

[5] = Quantitative High-Throughput drug screen in 47 multiple myeloma cell lines against the NCATS MIPE library collection: XG6_PLB cell viability assay (AID 1919865); note: nearly all actives have a fitted effect of over 40% in size; note: potency is the fitted concentration of half-maximal effect
Procedure, shortened: as §1

[6] = Quantitative High-Throughput drug screen in 47 multiple myeloma cell lines against the NCATS MIPE library collection: XG1_PLB cell viability assay (AID 1919866); note: nearly all actives have a fitted effect of over 35% in size; note: potency is the fitted concentration of half-maximal effect
Procedure, shortened: as §1

[7] = Quantitative High-Throughput drug screen in 47 multiple myeloma cell lines against the NCATS MIPE library collection: VP6_DJ cell viability assay (AID 1919867); note: nearly all actives have a fitted effect of over 40% in size; note: potency is the fitted concentration of half-maximal effect
Procedure, shortened: as §1

[8] = Quantitative High-Throughput drug screen in 47 multiple myeloma cell lines against the NCATS MIPE library collection: UTMC2_PLB cell viability assay (AID 1919868); settings: CellTiter-Glo ATP luminescence, 48 h; viability (% of DMSO control): at 45.8 µM (top of the series); note: nearly all actives have a fitted effect of over 55% in size; note: potency is the fitted concentration of half-maximal effect
Procedure, shortened: as §1

[9] = Quantitative High-Throughput drug screen in 47 multiple myeloma cell lines against the NCATS MIPE library collection: PE2_PLB cell viability assay (AID 1919869); note: nearly all actives have a fitted effect of over 35% in size; note: potency is the fitted concentration of half-maximal effect
Procedure, shortened: as §1

[10] = Quantitative High-Throughput drug screen in 47 multiple myeloma cell lines against the NCATS MIPE library collection: RPMI8226_ATCC cell viability assay (AID 1919871); note: nearly all actives have a fitted effect of over 30% in size; note: potency is the fitted concentration of half-maximal effect
Procedure, shortened: as §1

[11] = Quantitative High-Throughput drug screen in 47 multiple myeloma cell lines against the NCATS MIPE library collection: KMS11_JCRBsus cell viability assay (AID 1919873); note: nearly all actives have a fitted effect of over 50% in size; note: potency is the fitted concentration of half-maximal effect
Procedure, shortened: as §1

[12] = Quantitative High-Throughput drug screen in 47 multiple myeloma cell lines against the NCATS MIPE library collection: KMS28BM_JCRB cell viability assay (AID 1919874); note: nearly all actives have a fitted effect of over 35% in size; note: potency is the fitted concentration of half-maximal effect
Procedure, shortened: as §1

[13] = Quantitative High-Throughput drug screen in 47 multiple myeloma cell lines against the NCATS MIPE library collection: KMS34_JCRB cell viability assay (AID 1918985); note: nearly all actives have a fitted effect of over 40% in size; note: potency is the fitted concentration of half-maximal effect
Procedure, shortened: as §1

[14] = Quantitative High-Throughput drug screen in 47 multiple myeloma cell lines against the NCATS MIPE library collection: OCIMY5_PLB cell viability assay (AID 1918988); note: nearly all actives have a fitted effect of over 65% in size; note: potency is the fitted concentration of half-maximal effect
Procedure, shortened: as §1

[15] = Quantitative High-Throughput drug screen in 47 multiple myeloma cell lines against the NCATS MIPE library collection: OPM2_DSMZ cell viability assay (AID 1919872); note: nearly all actives have a fitted effect of over 30% in size
Procedure, shortened: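 Myeloma cells (500 per well) were exposed to MIPE 4.0 compounds by pin transfer and incubated 48 hours at 37C, 5% CO2. Viability was read as ATP by CellTiter-Glo luminescence, normalised to DMSO (100%) and media-only (0%) wells.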

[16] = Quantitative High-Throughput drug screen in 47 multiple myeloma cell lines against the NCATS MIPE library collection: PCM6_Riken cell viability assay (AID 1919870); note: nearly all actives have a fitted effect of over 30% in size; note: potency is the fitted concentration of half-maximal effect
Procedure, shortened: as §1

[17] = Quantitative High-Throughput drug screen in 47 multiple myeloma cell lines against the NCATS MIPE library collection: L363_DSMZ cell viability assay (AID 1918984); note: nearly all actives have a fitted effect of over 40% in size; note: potency is the fitted concentration of half-maximal effect
Procedure, shortened: as §1

C=CC(=O)Nc1cc(NC(=O)c2ccc(C)c(NC(=O)c3ccno3)c2)cc(C(F)(F)F)c1
active: Potency [1] 16.6 µM | Potency [2] 23.5 µM | Potency [3] 18.7 µM | Potency [4] 20.9 µM | Potency [5] 16.6 µM | Potency [6] 14.8 µM | Potency [7] 16.6 µM | Potency [8] 20.9 µM | Potency [9] 16.6 µM | Potency [10] 23.5 µM | Potency [11] 11.8 µM | Potency [12] 20.9 µM

Cn1cc(C[C@@H](N)C(=O)O)c2ccccc21
inactive: Potency [14] | Potency [2] | Potency [5] | Potency [6] | Potency [9] | Potency [10] | Potency [15] | Potency [12]
active: Potency [13] 4.57 µM | Potency [3] 7.24 µM

Cc1noc(-c2ccc(CSCCC(=O)O)cc2)c1NC(=O)OC(C)c1ccccc1Cl (centres undefined)
inactive: Potency [2] | viability [3] 124% | Potency [4] | Potency [5] | Potency [6] | Potency [7] | Potency [8] | Potency [9] | Potency [16] | Potency [10] | Potency [11] | Potency [12]

CCCCOc1ccc(C(=O)Nc2ccc(F)cc2F)cc1
inactive: Potency [14] | Potency [5] | Potency [6] | Potency [16] | Potency [10] | Potency [15] | Potency [11] | Potency [12]
active: Potency [1] 0.105 µM | Potency [7] 7.43 µM

COc1ccc([C@@H]2CNC(=O)C2)cc1OC1CCCC1
active: Potency [2] 8.33 µM | Potency [4] 1.18 µM | Potency [5] 1.32 µM | Potency [6] 2.64 µM | Potency [7] 2.35 µM | Potency [8] 6.62 µM
inactive: Potency [10] | Potency [15] | Potency [11] | Potency [12]

Cc1[nH]c(C=C2C(=O)Nc3ccccc32)c(C)c1CCC(=O)O
active: Potency [14] 18.7 µM | Potency [2] 23.5 µM | Potency [4] 5.26 µM | Potency [5] 0.372 µM | Potency [6] 2.96 µM | Potency [7] 13.2 µM | Potency [8] 0.935 µM | Potency [12] 14.8 µM

O=C(O)[C@H](CC(=O)N1C[C@@H]2CCCC[C@H]2C1)Cc1ccccc1
inactive: Potency [2] | Potency [4] | Potency [8] | Potency [9] | Potency [16] | Potency [15] | Potency [11] | Potency [12]

OCCN1C[C@H](O)[C@@H](O)[C@H](O)[C@@H]1CO
inactive: Potency [17] | Potency [2] | viability [3] 126% | Potency [5] | Potency [7] | Potency [8] | Potency [9] | Potency [15] | Potency [11]

NC(=O)c1ncn([C@@H]2O[C@H](CO)[C@@H](O)[C@@H]2O)c1O
inactive: Potency [13] | Potency [2] | viability [3] 102% | Potency [4] | Potency [5] | Potency [7] | Potency [8] | Potency [9] | Potency [10] | Potency [15] | Potency [12]

C#C[C@]1(O)CC[C@@H]2[C@@H]3CCc4cc(O)ccc4[C@H]3CC[C@@]21C
active: Potency [1] 3.72 µM | Potency [14] 7.43 µM | Potency [2] 23.5 µM | Potency [3] 14.8 µM | Potency [4] 14.8 µM | Potency [5] 4.18 µM | Potency [6] 3.32 µM | Potency [7] 3.32 µM | Potency [16] 14.8 µM | Potency [11] 10.5 µM | Potency [12] 4.69 µM

FC(F)(F)c1ccc(Nc2nc3ccc(Oc4ccnc(-c5ncc(C(F)(F)F)[nH]5)c4)cc3[nH]2)cc1
active: Potency [17] 18.7 µM | Potency [14] 16.6 µM | Potency [2] 20.9 µM | Potency [4] 13.2 µM | Potency [5] 16.6 µM | Potency [6] 14.8 µM | Potency [9] 26.4 µM | Potency [16] 18.7 µM | Potency [10] 26.4 µM

O=S(=O)(O)CCSSCCS(=O)(=O)O
inactive: Potency [14] | Potency [2] | Potency [5] | Potency [8] | Potency [16] | Potency [15] | Potency [12]

CC(C)(O)CC[C@@H](O)[C@](C)(O)[C@H]1CC[C@@]2(O)C3=CC(=O)[C@@H]4C[C@@H](O)[C@@H](O)C[C@]4(C)[C@@H]3CC[C@]12C
inactive: Potency [13] | Potency [1] | Potency [14] | Potency [2] | Potency [6] | Potency [9] | Potency [16] | Potency [10] | Potency [15]

OC[C@@H](O)[C@@H](O)[C@H](O)[C@@H](O)CO
inactive: Potency [2] | viability [3] 122% | Potency [5] | Potency [6] | Potency [7] | Potency [16] | Potency [10] | Potency [15] | Potency [11] | Potency [12]

CCCCCCCN(CC)CCCC(O)c1ccc(NS(C)(=O)=O)cc1 (centres undefined)
active: Potency [6] 18.7 µM
inactive: Potency [13] | Potency [4] | Potency [10] | Potency [12]

C[C@](Cc1c[nH]c2ccccc12)(NC(=O)OC1C2CC3CC(C2)CC1C3)C(=O)NC[C@H](NC(=O)CCC(=O)O)c1ccccc1 (some centres undefined)
inactive: Potency [14] | viability [3] 114% | Potency [4] | Potency [9] | Potency [10] | Potency [15] | Potency [11] | Potency [12]
